Screening results (PubChem)
RAD54 inh: blocks human RAD54 Holliday junction branch migration. Q92698. FAM/BHQ fluorescence. inhibition, % at 10.4 µM. hit rate 0.14% among 360,000;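 active = mean normalized replicate activity at least 40 and at least half of replicates scoring 40 or more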;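 also: 0% = median of neutral control wells and 100% = median of positive control wells; inhibitors cause a drop in the FAM fluorescence signal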
dFosB act: activators of mouse delta FosB homodimer; P13346; purified delta FosB, TAMRA-CDK5 oligo fluorescence polarization; percent of positive-control signal above neutral wells; activation, % at 25 µM; hit rate 0.99% among 340,000;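 active = mean activation above about 17%, with every replicate also reaching it, limit read from the data, passing the limit was not always enough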
RAD52 anneal inh: inhibitors of human RAD52 DNA annealing. P43351. recombinant RAD52 DNA annealing, FRET fluorescence. inhibition, % at 18.7 µM. hit rate 0.46% among 360,000;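 active = every replicate showing at least 50% inhibition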
GSIS activator: GLuc luminescence reporter in INS-1E cells, primary screen for activators of glucose-dependent secretion of insulin | AID 743287 | activation, % at 16.6 µM | hit rate 0.61% among 370,000 | INS-1E GLuc reporter insulin secretion, 2-3 h;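 active = lowest replicate activation of at least 40%, so every replicate reaches that level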;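 also: 0% = median of neutral control wells and 100% = median of IBMX positive control wells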
DENV2 CPE: protects cells from dengue virus 2 cytopathic effect | hit rate 1.7% among 350,000 | DENV2-infected cells, cytopathic effect rescue, plate reader | CPE inhibition, % at 9.99 µM; in the data active = CPE inhibition above about 20%, passing the limit was not always enough; tested in BHK-21 cells;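 also: 0% = median of neutral control wells and 100% = median of positive control wells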
MLL AF4-AF9 inh: blocks AF4 peptide binding to human AF9; P42568; inhibition, % at 10 µM; hit rate 0.47% among 350,000; AlphaScreen, biotin-AF4 peptide binding to FLAG-AF9;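 active = every replicate reaching a set inhibition limit, whatever the replicate mean, cut at about 25% in these data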;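 also: 0% = plate neutral control median and 100% = total signal loss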
Target sequence (P42568 whole entry, looked up): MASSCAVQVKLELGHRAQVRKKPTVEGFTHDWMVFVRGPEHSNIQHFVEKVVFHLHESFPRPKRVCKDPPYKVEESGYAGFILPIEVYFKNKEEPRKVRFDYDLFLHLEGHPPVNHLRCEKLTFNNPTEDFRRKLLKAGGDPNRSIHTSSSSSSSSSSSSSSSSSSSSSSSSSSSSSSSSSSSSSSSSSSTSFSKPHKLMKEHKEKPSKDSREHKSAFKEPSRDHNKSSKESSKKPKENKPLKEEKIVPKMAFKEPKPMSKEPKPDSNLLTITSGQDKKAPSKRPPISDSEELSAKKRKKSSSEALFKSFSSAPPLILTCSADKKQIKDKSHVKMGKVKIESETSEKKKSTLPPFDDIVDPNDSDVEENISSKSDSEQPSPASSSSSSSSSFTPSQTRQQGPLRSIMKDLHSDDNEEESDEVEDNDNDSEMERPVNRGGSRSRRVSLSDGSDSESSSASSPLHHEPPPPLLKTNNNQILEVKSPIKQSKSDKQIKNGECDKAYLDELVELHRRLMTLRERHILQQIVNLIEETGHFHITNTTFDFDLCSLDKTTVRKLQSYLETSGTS
* hit, by the source's call; ! = repeats disagree. A selection: hits, their analogues and other compounds. The true share with any hit is near 3.1%.

What do the screens show for `Cc1ccc(NC(=S)NCC2CCN(C(C)c3ccccc3)C2)cc1C` (stereo unspecified)?
dFosB act: 2; RAD52 anneal inh: 12; GSIS activator: -16; DENV2 CPE: -2; MLL AF4-AF9 inh: 25*

How did CC(C)(C)[C@@H]1C=C(C(=O)N2CCN(Cc3ccc4c(c3)OCO4)CC2)O[C@H](OCc2ccc(CO)cc2)C1 do in these assays?
RAD54 inh: -8; dFosB act: -2; RAD52 anneal inh: 9; GSIS activator: -33; DENV2 CPE: 34*!; MLL AF4-AF9 inh: 10

Results for c1ccc(-c2nnc3ccc(N4CCC5(CC4)OCCO5)nn23)cc1 ?
RAD54 inh: 0; dFosB act: -23; GSIS activator: 61*

Results for C[C@@H]1CCCCO[C@@H](CN(C)CC2CC2)[C@H](C)CN([C@H](C)CO)C(=O)c2cc(NC(=O)Nc3ccccc3)ccc2O1 ?
RAD54 inh: 16; RAD52 anneal inh: 40; GSIS activator: -13; DENV2 CPE: 41*; MLL AF4-AF9 inh: 20

How did Cn1c(=Nc2ccc(N3CCOCC3)cc2)ccc2ccccc21 do in these assays?
RAD54 inh: 1; dFosB act: -4

Results for C[C@@H]1CN([C@@H](C)CO)C(=O)Cc2cc(N(C)C)ccc2O[C@@H]1CN(C)Cc1ccc(Oc2ccccc2)cc1 ?
RAD54 inh: -2; RAD52 anneal inh: 2; GSIS activator: 10; DENV2 CPE: 2; MLL AF4-AF9 inh: 38*

What do the screens show for `CN(C)CCCNC(=O)C[C@@H]1CC[C@@H]2[C@@H](COc3ccc(NC(=O)C4CCC4)cc3C(=O)N2C)O1`?
RAD54 inh: -4; RAD52 anneal inh: -8; GSIS activator: 12; DENV2 CPE: 6

How did Cc1ccc(/C=N/NC(=O)c2nnn(-c3nonc3N)c2CN(C)C2CCCCC2)cc1 do in these assays?
RAD54 inh: 0; dFosB act: 5; RAD52 anneal inh: -3; GSIS activator: 0; DENV2 CPE: -6; MLL AF4-AF9 inh: 2

How did C[C@H]1CN([C@@H](C)CO)C(=O)c2cc(NC(=O)Nc3ccccc3)ccc2O[C@H]1CN(C)CC1CCCCC1 do in these assays?
RAD54 inh: 13; RAD52 anneal inh: -2; GSIS activator: 14; DENV2 CPE: 11; MLL AF4-AF9 inh: 0

What do the screens show for `C[C@@H]1CN([C@H](C)CO)C(=O)Cc2cc(NC(=O)Nc3ccc(C(F)(F)F)cc3)ccc2O[C@@H]1CN(C)S(=O)(=O)c1cccs1`?
RAD54 inh: 3; RAD52 anneal inh: -2; GSIS activator: -41; DENV2 CPE: 27*; MLL AF4-AF9 inh: 1

Results for COc1cc(C(F)(F)F)c(C(=O)NCc2cccc(Cl)c2)cn1 ?
RAD54 inh: -3; dFosB act: -5; RAD52 anneal inh: -3; GSIS activator: 48*; DENV2 CPE: -5; MLL AF4-AF9 inh: -2

What do the screens show for `COc1cccc(-c2cc(C(=O)Nc3cnn(Cc4ccc(F)cc4)c3)no2)c1`?
RAD54 inh: 8; dFosB act: 2

How did Cc1noc(C)c1NC(=O)Nc1ccc2c(c1)C(=O)N([C@H](C)CO)C[C@H](C)[C@H](CN(C)S(=O)(=O)c1ccc(Cl)cc1)OCCCC[C@H](C)O2 do in these assays?
RAD54 inh: -5; RAD52 anneal inh: -8; GSIS activator: 1; DENV2 CPE: -2; MLL AF4-AF9 inh: 3

Results for CN(C)Cc1cc2ccccc2c2c1COC2 ?
RAD54 inh: -7; dFosB act: -2; RAD52 anneal inh: 4; GSIS activator: -12; DENV2 CPE: -3; MLL AF4-AF9 inh: 32*

How did CO[C@H]1CN(C)C(=O)c2cc(NC(=O)Nc3ccc(Cl)c(Cl)c3)ccc2OC[C@H](C)NC[C@H]1C do in these assays?
RAD54 inh: 29; RAD52 anneal inh: 54*; GSIS activator: 14

How did C[C@H]1CCCCO[C@@H](CN(C)C(=O)Nc2ccc(C(F)(F)F)cc2)[C@@H](C)CN([C@@H](C)CO)C(=O)c2cc(NS(=O)(=O)c3ccccc3)ccc2O1 do in these assays?
RAD54 inh: -7; RAD52 anneal inh: -23; GSIS activator: 19; DENV2 CPE: 12; MLL AF4-AF9 inh: -8

Results for C[C@@H]1CCCCO[C@@H](CN(C)Cc2ccc(C(=O)O)cc2)[C@@H](C)CN([C@H](C)CO)C(=O)c2cc(N(C)C)ccc2O1 ?
GSIS activator: 4
